Source: PubChem BioAssay AID651949 (Broad Institute, 2012)
Results with a measured potency or affinity are listed apart. The source made the active and inactive calls.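 Rule for the calls: active = compounds lowering cell ATP signal whose fitted half-maximal concentration is at most twice the top tested dose; inconclusive = flat curve with 30 to 70% signal loss, or poor fit; inactive = the rest.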

Assay: viability loss in HEK293T cells – cell-based, CellTiter-Glo luminescence, dry powder, set 6, cytotoxicity control, dose response (AID 651949)
Settings: CellTiter-Glo ATP luminescence, 48 h; series mostly up to 26 µM

| SMILES | outcome |
| --- | --- |
| c1ccc(CSc2nnc(-c3ccccc3)o2)cc1 | inactive |
| Clc1ccc(-c2nnc(SCc3ccccc3)o2)cc1 | inactive |
